Giardia FBPA inh – Giardia lamblia aldolase inhibition. A8B2U2. purified Giardia FBPA. Potency, µM (highest dose often 59.6 µM), usual class: inhibitors. 290,000 tested, 0.71% active. AID 2451; note: nearly all actives have a fitted effect of over 55% in size
Target sequence (A8B2U2 whole entry, looked up): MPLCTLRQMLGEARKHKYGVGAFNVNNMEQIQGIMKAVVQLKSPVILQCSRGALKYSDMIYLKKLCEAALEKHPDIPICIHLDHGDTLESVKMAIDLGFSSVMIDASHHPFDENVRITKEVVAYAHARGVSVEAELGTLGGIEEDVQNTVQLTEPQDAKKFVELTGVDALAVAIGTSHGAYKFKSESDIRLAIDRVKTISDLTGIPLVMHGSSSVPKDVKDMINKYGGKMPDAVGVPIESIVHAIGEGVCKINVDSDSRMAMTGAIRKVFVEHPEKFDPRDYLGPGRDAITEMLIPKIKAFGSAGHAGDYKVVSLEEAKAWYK
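40 nM FBPA preincubated 10 min at RT with compound (up to 57.5 uM final), then substrate plus GAPDH/TPI/NAD/arsenate coupling and diaphorase/resazurin added. Fluorescence read after 20 min at RT, 525/598 nm.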
HCMV antiviral – blocks human cytomegalovirus replication; HFF cells, HCMV-luciferase reporter, 72 h; active compounds read low; activity change, negative = inhibition, % at 57.5 µM; 410,000 tested, 4.5% active; AID 1259415; in the data active = activity change below about -60%; inconclusive = no clear call, values can overlap the other calls; inactive = above about -39%
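Inhibition of viral replication was scored as loss of reporter luminescence in HFFs infected with HCMV-luciferase (MOI 1 PFU/cell) for 72 h; compounds tested at 2 doses, normalized to buffer and Salinomycin controls.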
Pf growth 48h – P. falciparum growth inhibition at 48 hours (one generation); Potency, µM (highest dose often 28.7 µM), most hits filed as inhibitors; 310,000 tested, 5.9% active; AID 504832; P. falciparum luciferase growth in erythrocytes, 48 h
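In quantitative HTS format, infected erythrocytes bearing luciferase-reporter parasites were treated for a single generation at 37 C. Luminescence after adding detection reagent served as the growth measure.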
Sm TGR inh – inhibitors of Schistosoma mansoni thioredoxin glutathione reductase. purified TGR, DTNB reduction, TNB absorbance 405 nm. Potency, µM (series often up to 114 µM), hits mostly inhibitors. 360,000 tested, 3% active. AID 485364; note: nearly all actives have a fitted effect of over 60% in size
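First, TGR (20 nM dispensed) and NADPH were mixed with compound. Second, a 15 min room-temperature incubation followed. Third, further NADPH and then DTNB were added to start the reaction. Finally, TNB absorbance was monitored kinetically.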
Pf growth 96h – inhibits malaria parasite growth, 96 h. P. falciparum luciferase reporter growth, 96 h. AID 504834. Potency, µM (doses to about 28.7 µM), usual class: inhibitors. 320,000 tested, 6.9% active
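Plates of compound plus infected erythrocytes (2% hematocrit, 0.05% parasitemia final) incubate 96 hours, 37 C, 5% CO2. Detection reagent added; reduced luminescence from the parasites' luciferase reporter flags inhibition.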
A number is an active result; 0 = inactive; ? = inconclusive; - = no result given; ! = repeats disagree; [ ] = another dose, or the depositor's remark. Only some compounds are listed: those with a hit (about 14% of all), similar ones and a draw of the others. Unless noted, calls come from the whole dose curve; as a rule, active = well fitted curve in the direction sought with a large enough effect; inconclusive = small, poorly fitted or top-dose-only effect, or another doubt; inactive = no such curve, though single readings can be large; an effect the other way counts as inactive or inconclusive.

SMILES	Giardia FBPA inh	HCMV antiviral	Pf growth 48h	Sm TGR inh	Pf growth 96h
CCOC(=O)N1CCC(N2C(=O)c3ccccc3C2Nc2cc(C(=O)OC)cc(C(=O)OC)c2)CC1 (stereo not drawn)	0	0	-	0	8.3µM
CN1CCN(CC(=O)Nc2nc3ccccc3s2)CC1	?	0	0	0	0
CC(C)CN(CC(C)C)C1=N/C(=C\c2ccco2)C(=O)N1c1ccccc1	0	0	?	6.31µM	0
O=C(CSc1nnc(CCCN2C(=O)c3cccc4cccc(c34)C2=O)n1-c1ccccc1)NCCCO	0	?	?	0	0
COC(=O)c1ccc([C@@H]2Nc3c(OC)ccc(C)c3[C@@H]3C=CC[C@@H]32)cc1	-	0	-	3.2µM	-
CCCSC(=S)c1c(C)[nH]n(-c2ccccc2)c1=O	0	-79	0	?	0
CC(=O)NC(c1ccc(Cl)cc1Cl)c1ccc2cccnc2c1O (stereo not drawn)	?	-98.4	4.15µM	0	0
COc1ccccc1CNC(=O)c1cccc(S(=O)(=O)N2CCN(c3ccc(F)cc3)CC2)c1	-	0	10µM	0	?
CCOC(=O)c1c(C)[nH]c(C)c1S(=O)(=O)N1CCN(c2cc(Cl)ccc2C)CC1	-	-89.6	-	0	-
O=C(Nc1ccccc1F)c1ccc2ncsc2c1	0	-	0	0	0
O=C(Nc1cccnc1)c1cc(-c2cccs2)on1	0	0	0	0	10.4µM
O=C(C[n+]1cccc(CNC(=O)c2ccc(OC(F)F)cc2)c1)Nc1cccc(C(F)(F)F)c1	0	0	5.2µM	0	?
CCOc1ccccc1NC(=O)C1CCN(S(=O)(=O)c2ccc(Br)cc2)CC1	-	0	-	0	-
N#Cc1c(-c2ccccc2)nc(SCC(=O)Nc2ccc(OC(F)(F)Cl)cc2)[nH]c1=O	0	0	0	0	3.7µM
COCCn1c(=O)c(-c2cccs2)nc2cnc(Oc3ccccc3)nc21	0	-	-	-	-
COc1ccc(-c2cc(C(=O)N3CCN(C(c4ccccc4)c4ccccc4)CC3)no2)cc1OC	0	0	7.4µM	0	0
CCc1ccc(C(=O)CSc2nc(N)cc(=O)[nH]2)cc1	0	0	0	0	10µM
CCC/C(O)=C1\C(=O)CC(c2ccccc2)CC1=NC(C)C(=O)O (stereo not drawn)	0	0	0	0	0
Cc1noc(C)c1S(=O)(=O)N1CCCN(C(=O)/C=C/c2ccccc2F)CC1	-	0	?	0	?
O=C(NCCOCCn1c(=O)oc2ccccc21)Nc1ccc(Cl)cc1	-	0	-	0	-
COc1cc(Cl)c(S(=O)(=O)N2CCCC2)cc1Cl	0	0	0	?	?
COc1ccc(C2CC(=O)N(C)c3ccccc3S2)cc1OC (stereo not drawn)	0	0	0	0	?
COCCNC(=O)CCCCCNS(=O)(=O)c1ccc(C)cc1	0	0	0	0	0
O=C(c1cccc(-c2ccccc2)c1)N1CC[C@@H](N2CCC(O)CC2)[C@H](O)C1	-	?	?	0	0
CCCCCCSc1ccc(-c2nc3ccc(C)cn3c2NCc2ccccc2)cc1OC	-	0	5.2µM	0	4.7µM
SMILES	Giardia FBPA inh	HCMV antiviral	Pf growth 48h	Sm TGR inh	Pf growth 96h
O=C(c1ccc2oc(Cc3ccc(Cl)cc3)nc2c1)N1CCCCC1CCO (stereo not drawn)	-	0	0	?	?
Cn1ccnc1C(O)c1cc(C(C)(C)C)c(O)c(C(C)(C)C)c1 (stereo not drawn)	0	?	?	18µM	0
C/C(CCC(C)C)=N\Nc1cc(C)c2ccccc2n1	0	0	?	0	16.5µM
COc1ccc(CC(=O)N[C@@H]2c3cc(OC)c(OC)cc3C[C@H]2O)cc1	-	0	-	-	-
CCOC(=O)C1/C(=N\O)CC(C)(O)C(C(=O)OCC)C1c1ccc(N(C)C)cc1 (stereo not drawn)	?	0	-	35µM	?
COc1ccccc1-c1cc(-n2ccnc2)ncn1	0	-	-	-	-
Cc1ccc2[nH]c3c(N4CCCCCC4)ncnc3c2c1	0	-	2.62µM	0	?
O=C(c1ccccc1F)N1CC(=O)N2[C@H](CO)[C@H](c3ccc(Br)cc3)[C@@H]2C1	-	0	-	-	-
Cc1ccccc1OCC1Cn2c(nc3c2c(=O)n(C)c(=O)n3C)O1 (stereo not drawn)	0	0	0	0	0
COc1ccccc1NC(=O)Cn1c(C)nc2c(sc(=S)n2Cc2ccco2)c1=O	0	0	0	0	?
CCN1CCN(C(=O)CNC(=O)c2nn(-c3ccc(OC)cc3)c(=O)c3ccccc23)CC1	0	0	0	0	1.47µM
CC1(C)OC(=O)C2=C(CC(CCc3ccccc3)OC2c2ccc(F)cc2)O1 (stereo not drawn)	-	0	-	-	-
CCC(C)(C)n1nnnc1C(c1cc2cc(OC)ccc2[nH]c1=O)N1CCc2ccccc21 (stereo not drawn)	?	0	10µM	0	0
O=C(C1CCCN(Cc2ccccc2)C1)N1CCCCC1 (stereo not drawn)	0	0	-	0	?
Cc1cc(N2CCN(C(=O)c3ccco3)CC2)nc(-c2ccccc2)n1	0	0	?	45µM	0
CC1(C(=O)NS(=O)(=O)c2ccc(Br)cc2)CCN1C(=O)CCC1CCCC1 (stereo not drawn)	-	0	-	-	-
S=C(NCc1ccccc1)Nc1cccc2cnccc12	0	-86.7	0	?	0
O=C(N/N=C/c1sc(N2CCOCC2)nc1-c1ccccc1)c1ccccc1F	0	-	?	0	?
Cc1ccc(NC(=O)/C(C#N)=C/c2ccc(C)s2)c(C)c1	0	0	-	0	0
C=CCOC(=O)C1=C[C@H](c2cn(C(C)=O)c3ccccc23)C[C@H](OCCCCO)O1	0	0	?	?	0
Cc1ccc(-n2ncc(C(=O)Nc3cc(Cl)cc(Cl)c3)c2C2CCNCC2)cc1C	0	-98.7	?	0	0
O=c1c2c(-c3ccco3)csc2nc(SCc2cn3cccnc3n2)n1-c1ccccc1	0	0	7.38µM	?	9.28µM
CCCCCCn1c(COc2ccccc2F)nnc1SCC(=O)c1c(N)n(C)c(=O)n(C)c1=O	0	0	?	0	?
Cc1ccc(C(=O)N2CCN(c3cc(=O)[nH]nc3-c3ccccc3)CC2)cc1	0	0	?	0	11.7µM
C[C@@]1(C(NC(=O)Cc2ccc(C(F)(F)F)cc2)c2ccc(-c3ccccc3)cc2)C[C@H]1C1CCCCC1 (stereo partly drawn)	0	-	-	-	-

High-throughput results deposited in PubChem by National Center for Advancing Translational Sciences (NCATS).
